According to ChEMBL document CHEMBL2218924, “A broad activity screen in support of a chemogenomic map for kinase signalling research and drug discovery” (Biochem J, 2013):

Assays:
[1] = target: Platelet-derived growth factor receptor alpha (Homo sapiens) (UniProt P16234); conditions: at 1 µM
[2] = target: Platelet-derived growth factor receptor alpha (Homo sapiens) (UniProt P16234); conditions: at 10 µM
[3] = target: Platelet-derived growth factor receptor beta (Homo sapiens) (UniProt P09619); conditions: at 1 µM
[4] = target: Platelet-derived growth factor receptor beta (Homo sapiens) (UniProt P09619); conditions: at 10 µM
[5] = target: T1, 3-phosphoinositide-dependent protein kinase 1 (Homo sapiens) (UniProt O15530); conditions: at 1 µM
T1 sequence (whole entry): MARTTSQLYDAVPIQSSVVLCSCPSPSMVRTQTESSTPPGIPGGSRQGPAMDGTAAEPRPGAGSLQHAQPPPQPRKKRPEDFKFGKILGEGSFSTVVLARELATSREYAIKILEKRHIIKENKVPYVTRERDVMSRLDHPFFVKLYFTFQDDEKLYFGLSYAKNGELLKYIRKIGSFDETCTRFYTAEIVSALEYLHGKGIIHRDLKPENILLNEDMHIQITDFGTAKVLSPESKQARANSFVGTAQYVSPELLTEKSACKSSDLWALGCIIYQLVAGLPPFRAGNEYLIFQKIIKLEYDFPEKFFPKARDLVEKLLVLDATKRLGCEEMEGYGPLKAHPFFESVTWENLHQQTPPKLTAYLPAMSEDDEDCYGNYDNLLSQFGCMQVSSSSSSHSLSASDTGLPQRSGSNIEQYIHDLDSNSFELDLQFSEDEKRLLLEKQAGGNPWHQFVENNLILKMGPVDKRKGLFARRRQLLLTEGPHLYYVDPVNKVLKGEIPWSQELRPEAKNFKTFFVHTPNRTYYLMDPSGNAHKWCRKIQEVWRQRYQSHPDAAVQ

[6] = target: T1, 3-phosphoinositide-dependent protein kinase 1 (Homo sapiens); conditions: at 10 µM
[7] = target: cAMP-dependent protein kinase catalytic subunit alpha (Homo sapiens) (UniProt P17612); conditions: at 1 µM
[8] = target: cAMP-dependent protein kinase catalytic subunit alpha (Homo sapiens) (UniProt P17612); conditions: at 10 µM
[9] = target: RAC-gamma serine/threonine-protein kinase (Homo sapiens) (UniProt Q9Y243); conditions: at 1 µM
[10] = target: RAC-gamma serine/threonine-protein kinase (Homo sapiens) (UniProt Q9Y243); conditions: at 10 µM
[11] = target: Protein kinase C alpha type (Homo sapiens) (UniProt P17252); conditions: at 1 µM
[12] = target: Protein kinase C alpha type (Homo sapiens) (UniProt P17252); conditions: at 10 µM
[13] = target: Protein kinase C beta type (Homo sapiens) (UniProt P05771); conditions: at 1 µM
[14] = target: Protein kinase C beta type (Homo sapiens) (UniProt P05771); conditions: at 10 µM
[15] = target: Protein kinase C beta type (Homo sapiens) (UniProt P05771); conditions: at 1 µM; remark: listed apart in the source
[16] = target: Protein kinase C beta type (Homo sapiens) (UniProt P05771); conditions: at 10 µM; remark: listed apart in the source
[17] = target: Protein kinase C gamma type (Homo sapiens) (UniProt P05129); conditions: at 10 µM
[18] = target: Protein kinase C delta type (Homo sapiens) (UniProt Q05655); conditions: at 1 µM
[19] = target: Protein kinase C delta type (Homo sapiens) (UniProt Q05655); conditions: at 10 µM
[20] = target: Protein kinase C gamma type (Homo sapiens) (UniProt P05129); conditions: at 1 µM

Platelet-derived growth factor receptor alpha (Homo sapiens), sequence (P16234 whole entry): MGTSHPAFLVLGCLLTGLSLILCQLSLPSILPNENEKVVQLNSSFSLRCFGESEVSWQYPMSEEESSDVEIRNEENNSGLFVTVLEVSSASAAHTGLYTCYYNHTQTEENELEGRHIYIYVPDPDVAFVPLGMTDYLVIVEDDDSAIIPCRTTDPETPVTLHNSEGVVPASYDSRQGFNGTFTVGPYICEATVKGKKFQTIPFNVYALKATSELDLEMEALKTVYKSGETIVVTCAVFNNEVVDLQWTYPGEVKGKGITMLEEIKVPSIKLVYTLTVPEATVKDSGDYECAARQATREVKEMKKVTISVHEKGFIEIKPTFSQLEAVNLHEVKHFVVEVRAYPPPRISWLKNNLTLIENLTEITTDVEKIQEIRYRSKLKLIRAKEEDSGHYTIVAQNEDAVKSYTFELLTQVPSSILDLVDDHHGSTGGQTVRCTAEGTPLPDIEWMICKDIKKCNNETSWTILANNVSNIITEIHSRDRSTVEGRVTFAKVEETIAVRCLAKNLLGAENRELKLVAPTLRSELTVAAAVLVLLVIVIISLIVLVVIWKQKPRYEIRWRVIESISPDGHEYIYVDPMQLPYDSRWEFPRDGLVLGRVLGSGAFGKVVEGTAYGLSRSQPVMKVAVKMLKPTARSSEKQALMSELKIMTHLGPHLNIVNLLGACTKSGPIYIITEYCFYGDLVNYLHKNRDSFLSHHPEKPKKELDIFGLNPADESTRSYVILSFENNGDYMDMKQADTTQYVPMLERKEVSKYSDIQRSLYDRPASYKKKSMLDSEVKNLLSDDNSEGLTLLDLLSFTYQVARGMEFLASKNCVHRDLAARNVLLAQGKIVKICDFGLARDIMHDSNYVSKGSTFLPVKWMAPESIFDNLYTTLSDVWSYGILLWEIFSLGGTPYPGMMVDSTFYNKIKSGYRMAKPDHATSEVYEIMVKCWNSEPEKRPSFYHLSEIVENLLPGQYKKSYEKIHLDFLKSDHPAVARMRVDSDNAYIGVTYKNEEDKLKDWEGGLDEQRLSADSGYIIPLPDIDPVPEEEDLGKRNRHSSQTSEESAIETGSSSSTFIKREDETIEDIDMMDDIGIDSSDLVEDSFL
RAC-gamma serine/threonine-protein kinase (Homo sapiens), sequence (Q9Y243 whole entry): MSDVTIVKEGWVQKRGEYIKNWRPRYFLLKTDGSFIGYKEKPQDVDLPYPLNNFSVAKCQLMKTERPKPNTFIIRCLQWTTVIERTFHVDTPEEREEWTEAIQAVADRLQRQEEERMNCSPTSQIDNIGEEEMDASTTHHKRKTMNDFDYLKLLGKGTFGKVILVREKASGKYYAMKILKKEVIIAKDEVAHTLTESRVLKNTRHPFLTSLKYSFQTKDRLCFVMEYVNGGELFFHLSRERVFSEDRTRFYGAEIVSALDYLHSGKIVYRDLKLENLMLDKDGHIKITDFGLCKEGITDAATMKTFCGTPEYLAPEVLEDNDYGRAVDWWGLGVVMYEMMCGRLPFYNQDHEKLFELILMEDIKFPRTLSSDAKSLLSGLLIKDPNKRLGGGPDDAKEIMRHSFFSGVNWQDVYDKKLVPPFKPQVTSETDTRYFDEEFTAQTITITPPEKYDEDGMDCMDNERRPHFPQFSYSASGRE
Platelet-derived growth factor receptor beta (Homo sapiens), sequence (P09619 whole entry): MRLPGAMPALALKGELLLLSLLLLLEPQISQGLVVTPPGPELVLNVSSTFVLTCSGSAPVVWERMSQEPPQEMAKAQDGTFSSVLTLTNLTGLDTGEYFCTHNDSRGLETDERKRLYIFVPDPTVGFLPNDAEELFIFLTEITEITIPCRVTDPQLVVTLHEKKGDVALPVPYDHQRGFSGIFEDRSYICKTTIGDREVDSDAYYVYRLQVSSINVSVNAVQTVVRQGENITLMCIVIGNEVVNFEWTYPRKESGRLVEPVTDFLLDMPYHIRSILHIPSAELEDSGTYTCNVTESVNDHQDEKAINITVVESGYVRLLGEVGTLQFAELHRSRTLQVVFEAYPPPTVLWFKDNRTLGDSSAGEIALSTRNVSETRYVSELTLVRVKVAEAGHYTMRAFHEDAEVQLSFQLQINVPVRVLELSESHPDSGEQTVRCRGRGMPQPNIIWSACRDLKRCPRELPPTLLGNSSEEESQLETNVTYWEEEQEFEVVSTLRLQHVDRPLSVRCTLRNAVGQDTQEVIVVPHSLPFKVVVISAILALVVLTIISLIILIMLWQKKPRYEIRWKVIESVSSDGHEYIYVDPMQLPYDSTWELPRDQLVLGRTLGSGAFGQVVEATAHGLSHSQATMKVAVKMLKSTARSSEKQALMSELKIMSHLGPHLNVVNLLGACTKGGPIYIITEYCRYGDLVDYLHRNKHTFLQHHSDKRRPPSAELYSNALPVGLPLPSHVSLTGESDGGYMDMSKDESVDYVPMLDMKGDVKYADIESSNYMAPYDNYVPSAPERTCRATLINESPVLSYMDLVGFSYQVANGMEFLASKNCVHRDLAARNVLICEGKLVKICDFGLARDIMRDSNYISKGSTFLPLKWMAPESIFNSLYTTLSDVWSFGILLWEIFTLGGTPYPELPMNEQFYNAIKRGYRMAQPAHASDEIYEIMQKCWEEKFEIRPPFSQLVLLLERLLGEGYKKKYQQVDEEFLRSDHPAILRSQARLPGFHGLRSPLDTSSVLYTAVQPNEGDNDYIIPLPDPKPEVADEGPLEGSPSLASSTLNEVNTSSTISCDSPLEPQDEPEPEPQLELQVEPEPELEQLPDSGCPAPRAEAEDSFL
Protein kinase C delta type (Homo sapiens), sequence (Q05655 whole entry, looked up): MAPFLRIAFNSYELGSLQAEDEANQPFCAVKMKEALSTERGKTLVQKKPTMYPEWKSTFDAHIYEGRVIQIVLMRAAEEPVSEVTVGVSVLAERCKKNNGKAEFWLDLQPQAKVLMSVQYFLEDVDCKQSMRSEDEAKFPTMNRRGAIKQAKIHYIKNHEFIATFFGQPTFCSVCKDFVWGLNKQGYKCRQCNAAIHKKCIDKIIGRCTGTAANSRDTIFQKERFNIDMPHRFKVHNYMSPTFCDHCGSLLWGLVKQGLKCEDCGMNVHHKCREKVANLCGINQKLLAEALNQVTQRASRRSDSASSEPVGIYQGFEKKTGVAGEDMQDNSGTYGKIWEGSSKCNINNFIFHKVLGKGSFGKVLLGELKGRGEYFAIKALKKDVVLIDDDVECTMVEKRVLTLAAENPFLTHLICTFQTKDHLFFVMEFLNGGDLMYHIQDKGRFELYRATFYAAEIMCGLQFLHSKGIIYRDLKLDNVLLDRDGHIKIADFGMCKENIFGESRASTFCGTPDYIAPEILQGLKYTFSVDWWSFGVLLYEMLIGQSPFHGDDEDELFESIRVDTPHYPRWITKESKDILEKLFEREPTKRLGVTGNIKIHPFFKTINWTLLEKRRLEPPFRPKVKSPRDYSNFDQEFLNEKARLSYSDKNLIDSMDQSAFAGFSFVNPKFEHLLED

Compound	residual activity [1]	residual activity [2]	residual activity [3]	residual activity [4]	residual activity [5]	residual activity [6]	residual activity [7]	residual activity [8]	residual activity [9]	residual activity [10]	residual activity [11]	residual activity [12]	residual activity [13]	residual activity [14]	residual activity [15]	residual activity [16]	residual activity [17]	residual activity [18]	residual activity [19]	residual activity [20]
Cn1cc(/C=C2\C(=O)Nc3ccc(S(N)(=O)=O)cc32)c2ccccc21	77%	33%	98%	51%	76%	32%	93%	57%	88%	81%	108%	104%	111%	109%	103%	108%	79%	101%	99%	–
Cn1nc2c3c(cccc31)C(=O)c1ccccc1-2	–	–	91%	88%	95%	74%	87%	90%	95%	91%	101%	97%	107%	104%	109%	103%	101%	104%	108%	90%
Cc1nc(-c2ccccc2)c(-c2ccncc2)o1	89%	83%	99%	92%	114%	102%	94%	85%	118%	88%	113%	101%	109%	95%	106%	101%	–	101%	90%	108%
Cc1cncc2cccc(S(=O)(=O)N3CCCN(C(=O)CN)C[C@H]3C)c12	–	–	100%	96%	–	–	69%	59%	100%	84%	99%	85%	82%	31%	95%	51%	–	7%	3%	–
N#CC(C#N)=C(N)/C(C#N)=C/c1ccc(O)cc1	119%	–	99%	–	–	–	82%	63%	–	–	–	–	120%	122%	96%	90%	79%	–	–	–
O=c1cc(-c2cccc3c2Sc2ccccc2S3)oc(N2CCOCC2)c1	106%	–	111%	92%	99%	107%	102%	104%	106%	84%	95%	86%	102%	100%	104%	101%	95%	100%	104%	99%
CCOc1cc2ncnc(Nc3cccc(Br)c3)c2cc1OCC	–	90%	89%	91%	104%	86%	73%	86%	100%	100%	107%	97%	87%	97%	100%	103%	112%	106%	104%	108%
O=[N+]([O-])c1ccc(-c2nc(-c3ccc(F)cc3)c(-c3ccncc3)[nH]2)cc1	114%	114%	103%	111%	117%	100%	97%	82%	98%	75%	110%	99%	107%	97%	107%	96%	114%	104%	103%	–
Cc1cc2ncc(-c3ccccc3)nc2cc1C	–	–	99%	96%	–	–	86%	75%	90%	87%	106%	109%	125%	131%	100%	107%	105%	103%	85%	106%
c1ccc2c(-c3ccncc3)c[nH]c2c1	–	–	–	–	111%	110%	93%	50%	89%	76%	98%	80%	105%	64%	98%	65%	86%	63%	23%	106%
Cc1ccc(S(=O)(=O)/C=C/C#N)cc1	100%	109%	104%	107%	105%	108%	102%	102%	108%	85%	88%	93%	98%	102%	104%	–	87%	101%	105%	99%
Cc1cccc(-c2[nH]c(C(C)(C)C)nc2-c2ccc3c(c2)OCO3)n1	–	–	–	–	–	–	87%	91%	–	–	–	–	–	–	–	–	–	98%	101%	–
